PubChem BioAssay AID624331 (National Center for Advancing Translational Sciences (NCATS), 2012)
Records with an inconclusive call do not appear. The source made the active and inactive calls. The call rests on the fitted dose curve; in most records, active means well fitted activation curve with a large enough effect; inconclusive means small, poorly fitted or top-dose-only effect; inactive means no such curve, though single readings can be large or run the other way.

Test: qHTS assay for re-activators of p53 using a Luc reporter: Hit Validation with no p53 Expressed; on activity change, positive = activation: 0% is about no effect
Settings: p53-null cells, luciferase reporter counter-screen; series mostly up to 46.1 µM; activity change, positive = activation: at the top concentration
Summary of the method: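 Without p53 expression, cells (1000/well, Opti-MEM + 10% FBS) were exposed 24 h at 37 deg C to compounds in a 1:5 series from 10 mM stock (top 46.1 µM in well). Luminescent signal read 10 min after Amplite addition; actives flag unspecific activation.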
Potency means the concentration at half of the fitted maximal effect.

Row | SMILES | activity change, positive = activation | Potency
1 | c1nc(C2CCCCC2)cc2cc3c(cc12)OCO3 | 34.3% (inactive) | 
2 | COC(=O)c1ccc(CSc2nnc(-c3c[nH]c4ccccc34)n2-c2ccccc2)cc1 | 5.8% (inactive) | 
3 | CCCN(C(=O)c1cccc(S(=O)(=O)N2CCCc3ccccc32)c1)C1CCS(=O)(=O)C1 (centres undefined) | -22.7% (inactive) | 
4 | COC(=O)CSc1nc2cc3c(cc2cc1C#N)OCO3 | -2.65% (inactive) | 
5 | Cc1ccccc1-c1noc(N)c1C#N | -35.5% (inactive) | 
6 | COc1ccc2oc(C(=O)OCC(=O)NCCN3C(=O)CSC3=O)c(C)c2c1 | 38% (inactive) | 
7 | CCOc1ccc(NC(=O)/C=C/c2ccccc2)c([N+](=O)[O-])c1 | 18.1% (inactive) | 
8 | CN(C)c1cccc(C(=O)NNC(=O)CN2C(=O)C3CC=CCC3C2=O)c1 (centres undefined) | 38.2% (inactive) | 
9 | COc1ccc2c(c1)Cc1sc(NC(C)=O)nc1-2 | 29.1% (inactive) | 
10 | Cc1ccc(C(=O)NCC(=O)N2CCCCCC2)cc1 | 39.6% (inactive) | 
11 | O=C(NCc1ccco1)c1noc2c1CCCC2 | 3.62% (inactive) | 
12 | CCOc1ccc(C(O)Cc2nc3ccccc3n2C)cc1 (centres undefined) | -16.8% (inactive) | 
13 | CCC(=O)c1ccc(OC(=O)Cc2ccc(OC)cc2)cc1 | -69% (inactive) | 
14 | O=C(/C=C\Nc1cccc(F)c1)c1ccc2c(c1)OCO2 | -22.4% (inactive) | 
15 | Cc1ccccc1C(=O)Nc1ccc(Br)cn1 | 27.2% (inactive) | 
16 | OCCNc1nc(NCc2ccccc2)c2ccccc2n1 | 26.2% (inactive) | 
17 | O=C(/C=C/c1ccco1)Nc1ccc2nn(-c3ccccc3)nc2c1 | -36.9% (inactive) | 
18 | O=C(N/N=C/C1C(c2ccccc2)C1(Cl)Cl)c1cccc(Cl)c1 (centres undefined) | -39.2% (inactive) | 
19 | Cc1cccc(/C(N)=N/OC(=O)c2ccc3c(c2)OCO3)c1 | 57.1% (inactive) | 
20 | O=C(Nc1nnc(-c2ccccc2F)s1)C1CCN(S(=O)(=O)c2ccc(Cl)cc2)CC1 | -11.9% (inactive) | 

Row | SMILES | activity change, positive = activation | Potency
21 | CC(=O)N1CCC(C(=O)Nc2ccc(S(=O)(=O)NCCc3ccccc3)cc2)CC1 | -14.8% (inactive) | 
22 | c1ccc(-n2ncc3c(N4CCCCC4)ncnc32)cc1 | -18.3% (inactive) | 
23 | CCN1CCN(/C=N/c2nc3c(s2)CCCC3)CC1 | -54% (inactive) | 
24 | O=C(/C=C/Nc1ccc(F)cc1F)c1cccs1 | 26.9% (inactive) | 
25 | C=CCNc1ncnc2c1cnn2-c1ccc(Cl)cc1 | 55.5% (inactive) | 
26 | CC1CCN(C2=C(NS(=O)(=O)c3ccc(Br)cc3)C(=O)c3ccccc3C2=O)CC1 | 48% (inactive) | 
27 | O=C(COC(=O)CNC(=O)c1ccc([N+](=O)[O-])o1)Nc1ncc(C(F)(F)F)cc1Cl | 95.4% (inactive) | 
28 | COc1ccc2oc(C(=O)Nc3nnc(C)s3)c(C)c2c1 | 82.1% (inactive) | 
29 | CCOc1ccc(OCc2cccc(C(=O)N3CCCC3)c2)cc1 | 0.911% (inactive) | 
30 | O=C(/C(=N/N=C/c1ccc(O)c(O)c1)c1ccccc1)c1ccccc1 | -13.4% (inactive) | 
31 | CC(C)(C)CC(=O)O/N=C(\N)c1ccccn1 |  | 0.164 µM (active)
32 | Nc1c(C(=O)c2ccc(Cl)cc2)oc2ccccc12 | -3.51% (inactive) | 
33 | COc1ccccc1NC(CC(=O)c1ccccc1)C(=O)OCC(=O)c1ccc(C)c(C)c1 (centres undefined) | 61.6% (inactive) | 
34 | CC(C)(C)c1nnc(SCC(=O)c2ccccc2)n(N)c1=O | -1.02% (inactive) | 
35 | C#CC(C)(CC)NC(=O)Cn1nnc(-c2ccc(S(C)(=O)=O)cc2)n1 (centres undefined) | -8.63% (inactive) | 
36 | CCN(CC)c1ccc(CNc2ccc(Br)cn2)cc1 | 84.8% (inactive) | 
37 | COC(=O)c1c(C)[nH]c(C(=O)/C=C/c2ccccc2)c1C | 1.34% (inactive) | 
38 | COc1ccccc1C(=O)CSc1nccn1C | 68.7% (inactive) | 
39 | O=C(N/N=C/c1cccc(F)c1)NC1CCCCC1 | 33% (inactive) | 
